In PubChem BioAssay:

What was measured:
[1] = system: Botulinum neurotoxin type F light chain protease (Clostridium botulinum); experiment: Clostridium botulinum type F light chain protease inhibitors, microsphere substrate cleavage, validation (AID 588459); conditions: multiplex microsphere protease substrate cleavage assay, flow cytometry; at 10 µM; active compounds read high
[2] = molecular target: Botulinum neurotoxin type A (Clostridium botulinum) (UniProt P0DPI0); experiment: BoNT/A light chain protease inhibitors, biochemical, multiplex microsphere flow cytometry, validation set (AID 588460); conditions: at 10 µM, active compounds read high
[3] = molecular target: Lethal factor (Bacillus anthracis) (UniProt P15917); experiment: Bacillus anthracis lethal factor inhibition, microsphere flow cytometry protease assay, validation at 10 µM (AID 588461); conditions: multiplex microsphere protease cleavage assay, active compounds read high

Measured: inhibition

C#C[C@]1(O)CC[C@H]2[C@@H]3CCC4=C(CCC(=O)C4)[C@H]3CC[C@@]21C
inactive: [1] 0.3% | [2] 0.1% | [3] 0.8%

CC(=O)Oc1cc2oc(=O)cc(C)c2cc1OC(C)=O
inactive: [1] -1.8% | [2] -0.8% | [3] 1.8%

CC(C)=CCC/C(C)=C/CC/C(C)=N/O
inactive: [1] -1.6% | [2] -0.4% | [3] 4.1%

CCOC(=O)C(=Cc1ccccc1OC)C(=O)OCC
inactive: [1] -0.7% | [2] -2.6% | [3] -6.9%

COc1ccc(OCc2cccc(C(=O)NN)c2)cc1
inactive: [1] 0.1% | [2] 1.2% | [3] -6.1%

O=C(CCC(=O)NCCO)NCCO
inactive: [1] 1.2% | [2] 0.4% | [3] 6.9%

Nc1ccc(N=Nc2ccccc2)c(N)n1
inactive: [1] -2% | [2] -0.2% | [3] -0.6%

c1ccc2c(c1)CCOC2CNCCCN1CCCCC1 (stereo unspecified)
inactive: [1] 0.6% | [2] 1.3% | [3] -8.4%

CC(C)C(=O)Nc1cccnc1
inactive: [1] -1.8% | [2] 0.9% | [3] -5.8%

CCC(=O)Oc1ccc(/C(CC)=C(\CC)c2ccc(OC(=O)CC)cc2)cc1
inactive: [1] -2% | [2] 0.1% | [3] -0.2%

CCOC(=O)C1=C2c3ccc4ccccc4c3CC(C)(C)N2C(=O)C1=O
inactive: [1] 2.7% | [2] 1.7% | [3] -4.6%

COc1ccc(C(C)=O)c2c1OCCO2
inactive: [1] 2.3% | [2] -2.8% | [3] 0.8%
